Laboratory results taken from PubChem BioAssay AID1273 (Columbia University Molecular Screening Center, 2008).
Out of some 130,000 compounds screened, about 1,200 (0.92%) were called active.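 Rule for the calls: active = inhibition above the mean plus 3 SD, with well images judged a real hit on visual review (cut at about 60% in these data, passing the limit was not always enough); inconclusive = inhibition over the cutoff but images rejected on review; inactive = inhibition not above the cutoff.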 This excerpt belongs to a sample that is enriched for actives.

Assay: insulin gene promoter suppression in islet cells – imaging, TRM-6 cells (human fetal islet line), eGFP reporter, cell count, primary screen (AID 1273;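 for normalized cell count: cells exposed to compound for 48 h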)
Settings: at 2 µM, reporter expression induced with tamoxifen; inhibition: stronger effect = higher value; normalized cell count: measured here: cell count, toxicity

Structure (SMILES) | inhibition | normalized cell count
COc1ccc(NC(=O)CSc2nnc(-c3cccs3)n2Cc2ccco2)cc1OC | 72.7% (active) | 109%
Cc1ccccc1NC(=O)Cc1nnc(SCC(=O)N2CCN(c3ccccc3)CC2)n1C | 18.2% (inactive) | 112%
CC(/C=N/NC(=O)c1ccncc1)=C\c1ccco1 | 23.1% (inactive) | 115%
CN(C)/C=C(/C(=O)c1ccc(F)cc1)S(=O)(=O)c1ccc(F)cc1 | 50% (inactive) | 124%
CCCNCc1cc(OCC)c(OCC(=O)Nc2ccccc2)cc1Br | 0% (inactive) | 99%
Cc1nnc(SCC(=O)N2CCN(c3ccccc3)CC2)n1-c1ccccc1 | -41% (inactive) | 117%
O=C(Cc1cccc2ccccc12)NCCC1=CCCCC1 | -22.2% (inactive) | 92.7%
CCCc1nc2scc(-c3ccc(C)cc3)c2c(=O)n1N | 81.5% (active) | 78.3%
Cc1nnsc1C(=O)Nc1cccc(Cl)c1C | 50% (inactive) | 71.6%
CCN(CC)CCn1c2ccc(Cl)cc2c2nc(C)sc21 | 46.1% (inactive) | 78.6%
C/C(=C\C(=O)c1cccnc1)Nc1ccc(C)c(C)c1 | 85.7% (active) | 74%
Cc1ccc(N(C(=O)c2ccc(CN3CCOCC3)o2)C(C(=O)NCCC(C)C)c2cccs2)c(C)c1 (configuration not stated) | 8.11% (inactive) | 114%
O=C(c1snnc1-c1ccccc1)N1CCOCC1 | -30.2% (inactive) | 64.9%
CCN1CCN(c2ccc([N+](=O)[O-])cc2C(=O)c2ccc(Cl)cc2)CC1 | -83.3% (inactive) | 81.5%
Fc1ccccc1/C=C1\CCCC2=C1Nc1ncnn1C2c1ccccc1F (configuration not stated) | 86.1% (active) | 102%
O=C(COc1cccc2ccccc12)Nc1cc(S(=O)(=O)N2CCOCC2)ccc1N1CCOCC1 | 11.1% (inactive) | 67.5%
O=C(O)C1C2CC2CN1C(=O)c1ccc(Cl)cc1Cl (configuration not stated) | -5.56% (inactive) | 121%
C/C(Cn1nnc2ccccc21)=N\OC(=O)c1cc(F)c(F)cc1Cl | -55% (inactive) | 99.6%
O=C(CNCc1ccc(Cl)cc1)Nc1cccc(C(=O)O)c1 | 38.5% (inactive) | 79.9%
Cc1ccc(S(=O)(=O)N(C)C)cc1NC(=O)COC(=O)C1COc2ccccc2O1 (configuration not stated) | -44.4% (inactive) | 51.1%
C/C(=C\C(=O)c1ccccc1)Nc1cccc(O)c1 | -33.3% (inactive) | 193%
COc1ccccc1NC(=O)CC(NCCN(C)C)C(=O)O (configuration not stated) | 72.4% (active) | 43%

Structure (SMILES) | inhibition | normalized cell count
CN(C)CCNC(=O)/C(=C/c1cccc([N+](=O)[O-])c1)NC(=O)c1ccccc1 | -14.3% (inactive) | 101%
CCCN(CC(=O)Nc1ccccc1C)C(=O)c1cc(=O)[nH]c2ccccc12 | -38.5% (inactive) | 49.2%
CN(C)CCNC(=O)C(C(=O)c1ccccc1)n1ccccc1=O (configuration not stated) | 86.7% (active) | 49.3%
Cc1cnc(NC(=O)C2CCCC2)s1 | 20.5% (inactive) | 280%
Cc1ccc(C(=O)/C=C/c2c(C)nn(-c3ccccc3)c2Cl)cc1 | -16.7% (inactive) | 102%
Cn1cc([N+](=O)[O-])c(C(=O)Nc2cnn(Cc3ccc(F)cc3)c2)n1 | 69.2% (active) | 112%
CCOC(=O)c1ccc(NNC(C)=O)c([N+](=O)[O-])c1 | -68.4% (inactive) | 62.3%
Cc1nc2scc(-c3cccs3)c2c(=O)n1N | 9.8% (inactive) | 105%
C=CCC1(CC=C)CCCN1C(=O)CC1C(=O)NCCN1Cc1ccccc1OC (configuration not stated) | 20% (inactive) | 91.1%
NC(=S)N/N=C/c1ccc([N+](=O)[O-])cc1 | -36.4% (inactive) | 109%
Cc1nc2ccccc2c(-c2ccccc2)c1C(=O)c1ccccc1 | 27.5% (inactive) | 64.5%
COc1cccc(N2CCN(C3CC(=O)N(c4ccc(Cl)cc4)C3=O)CC2)c1 (configuration not stated) | 30.8% (inactive) | 118%
O=c1[nH]c(CN2CCOCC2)nc2scc(-c3ccccc3)c12 | 25% (inactive) | 148%
Cc1onc(C(=O)NN)c1C(=O)N1CCN(C(c2ccccc2)c2ccccc2)CC1 | 81.8% (active) | 29.3%
Nc1ccc(-c2nnc(-c3ccc(-c4ccccc4)cc3)o2)cc1 | 46.7% (inactive) | 46.6%
Cc1ccc(S(=O)(=O)NC(=O)COc2ccccc2C)cc1 | 81.2% (active) | 150%
COc1cccc(NC(=O)c2ccc(Cn3cc([N+](=O)[O-])cn3)o2)c1 | -11.1% (inactive) | 79.5%
O=C(CCN1C(=O)c2ccncc2C1=O)Nc1cc(F)ccc1F | 25% (inactive) | 92%
CCOc1ccc(CCNC(=O)CSc2cc(=O)n(C)c3ccc(Cl)cc23)cc1OCC | -11.8% (inactive) | 144%
Cc1cc(C)c2c(n1)nn1c(N3CCOCC3)cc(C)nc21 | 74.3% (active) | 60.7%
COc1ccccc1N(C)S(=O)(=O)c1ccc(Cl)c(C(=O)N2CCC(C(N)=O)CC2)c1 | 18.2% (inactive) | 83.5%
O=C(C1CCCO1)N1CCN(C(=S)NC2CC2)CC1 (configuration not stated) | -29.4% (inactive) | 80.6%

Structure (SMILES) | inhibition | normalized cell count
Cc1nc(-c2ccc(NC(=O)c3cccs3)cc2)cs1 | 43.8% (inactive) | 89.3%
Cc1ccc(NC(=O)C2(N3CCC3=O)CCCCC2)cc1 | -35.7% (inactive) | 133%
Cc1cc(NC(=O)CSc2nc3ccccc3n2CC(C)C)no1 | -41.7% (inactive) | 96.4%
Nc1cccc(CCc2nc3ccccc3[nH]2)c1 | 17.2% (inactive) | 146%
O=CN1CCN(C2CC(=O)N(c3ccc4c(c3)OCO4)C2=O)CC1 (configuration not stated) | 20.9% (inactive) | 129%
CCOC(=O)c1sc(NC(=O)CSc2nc(O)c(Cc3ccccc3)c(=O)[nH]2)nc1C | -50% (inactive) | 56.7%
O=c1c(Cl)c(NC2CC2)cnn1-c1ccccc1 | -85% (inactive) | 114%
Cc1ccccc1N1C(=O)C(Oc2ccc(Cl)cc2)C1CNCC1CCCO1 (configuration not stated) | -11.8% (inactive) | 94.4%
COC(=O)C(CC(=O)Nc1cc(C)ccc1C)Nc1ccccc1OC (configuration not stated) | 7.14% (inactive) | 131%
COc1cc(C(=O)Nc2nccs2)cc(OC)c1OC | -25.3% (inactive) | 97.1%
COc1ccc2oc(=O)c(C(=O)N3CCCC3)cc2c1 | 44.4% (inactive) | 107%
COc1ccc(-c2cn3cccnc3n2)cc1 | 23.5% (inactive) | 80.6%
COC(=O)Nc1c(C)n(C)n(-c2ccccc2)c1=O | 13.9% (inactive) | 53.7%
CC(O)c1cccc(NC(=O)Cc2cccc3ccccc23)c1 (configuration not stated) | -38.9% (inactive) | 41%
Cc1ccc(S(=O)(=O)c2ccc(Oc3ccccc3)cc2)cc1 | -87.1% (inactive) | 116%
CN(C)c1ccc(C=NCCc2ccc(S(N)(=O)=O)cc2)cc1 | 31.2% (inactive) | 121%
CCCCn1nc(C(=O)Nc2ccc(S(=O)(=O)Nc3ncccn3)cc2)c2ccccc2c1=O | 25% (inactive) | 158%
COC(=O)c1ccc(Cc2ccccc2)o1 | 92.9% (active) | 83.1%
CCCCCN1CC(O)=C(c2nc(-c3ccc(Cl)cc3)cs2)C1=N | 81.1% (active) | 67.1%
CCCN(C(=O)CSc1nnnn1C)c1c(N)n(Cc2ccccc2)c(=O)[nH]c1=O | -90.9% (inactive) | 30.3%
COc1ccc(N2CCN(C3CC(=O)N(c4ccc5c(c4)OCCO5)C3=O)CC2)cc1 (configuration not stated) | 91.7% (active) | 78.3%
N/C(=N\OC(=O)COc1ccc([N+](=O)[O-])cc1)c1ccc(Br)cc1 | -81.2% (inactive) | 113%

Structure (SMILES) | inhibition | normalized cell count
N/C(=N\OC(=O)Cc1ccccc1[N+](=O)[O-])c1ccc(Br)cc1 | 7.69% (inactive) | 129%
Cc1cccc(C)c1NC(=O)C1(N(C(=O)c2ccccn2)c2ccc(O)cc2)CCCCC1 | 6.67% (inactive) | 38.5%
COc1cc(OC)cc(-c2nnc(N(C)C(=O)c3ccncc3)s2)c1 | 36.4% (inactive) | 156%
CCOC12CC(C)(C)CC(C)(CC3=C1C(=O)CC(C)(C)C3)C2 (configuration not stated) | 73.7% (active) | 4.89%
O=C(CSc1nnnn1C1CCCC1)Nc1ccc2c(c1)OCCO2 | 73.3% (active) | 70.4%
COc1cccc2cc(S(=O)(=O)c3ccc(C)cc3)/c(=N/NS(=O)(=O)c3ccc(C)cc3)oc12 | 27.3% (inactive) | 139%
COc1ccc(C(=O)N2CCC(C(=O)Nc3ccc(C)cc3)CC2)cc1 | 33.3% (inactive) | 85.5%
C=CCNC(=O)/C(=C\c1cccc([N+](=O)[O-])c1)NC(=O)c1ccccc1 | -26.7% (inactive) | 102%
COCCNC(=O)COc1ccccc1C | 20.8% (inactive) | 112%
CCOC(=O)c1cc(C)sc1NC(=O)C1CCC1 | 87.5% (active) | 161%
CN(CC(=O)Nc1cccc2c1CCCC2)S(=O)(=O)c1ccc(Cl)cc1 | 38.5% (inactive) | 112%
COC(=O)NNC1=CC(=O)CC(C)(C)C1 | -26.7% (inactive) | 74.6%
CC(C)(C)SCCNC(=O)c1cccc([N+](=O)[O-])c1 | -42.9% (inactive) | 85.5%
C=CCSc1nc2ccccc2[nH]1 | 81.8% (active) | 184%
Cc1ccc(N/C=C/C(=O)c2ccccc2)cc1C | 7.69% (inactive) | 107%
COC(=O)Cn1c2ccc(C)cc2c2nc(C)sc21 | 85.7% (active) | 32.4%
Cc1c(Nc2nc3ccccc3nc2NS(=O)(=O)c2cccs2)c(=O)n(-c2ccccc2)n1C | 75% (active) | 38.1%
CCc1ccc(/C=C2\SC(N3CCOCC3)=NC2=O)cc1 | 16.7% (inactive) | 199%
CC(C(=O)NC1CCCC1)N(c1ccc(Oc2ccccc2)cc1)S(C)(=O)=O (configuration not stated) | -15.8% (inactive) | 67.6%
CC(C)(C)c1cc(=O)n2c(nc3ccccc32)[nH]1 | 29.4% (inactive) | 245%
